# Results taken from PubChem BioAssay (EPA / NIEHS).
# Several values for one entry are separate records, joined by “and”; a condition that tells them apart may be missing. Equal entries are not always repeated. Results filed as inconclusive are left out. Where a structure was tested more than once in an assay, its records may differ in their call. Activity calls are given as the source filed them. Rule for the calls, unless noted: active = hit-call score of the fitted dose curve at least 0.9, where 1 is the maximum; inconclusive = response in the unintended direction; inactive = score below 0.9.
# Tests used:
# [1] = VALA_MIGHUV1_ScratchOnly_WoundArea: VALA Sciences human Umbilical Vein Endothelial Cell Migration (MIGHUV) Assay, Area of Scratch Wound Inhibited Recovery (AID 2284336)
# Method in brief: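 HUVEC monolayers (9000 cells/well) were scratched after 24 h, dosed within 30 min (six concentrations, triplicate, 0.1% DMSO), allowed 24 h recovery, then fixed. Hoechst-stained nuclei in the wound imaged; cytochalasin D as reference.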
# [2] = VALA_TUBHUV_Agonist_TubuleLength: VALA Sciences human Umbilical Vein Endothelial Tubule Formation (TUBHUV) Agonism Assay (AID 2284337)
# Method in brief: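 HUVEC co-cultured with fibroblasts (1:3) 3 days in 10 ng/ml VEGF, then 3 days with compound plus VEGF; 0.1 % DMSO neutral control. Fixed, nuclear and CD31 stained; tubule length by fluorescence imaging.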
# [3] = VALA_TUBIPS_Agonist_CellCount: Viability Assessment in the VALA Sciences human iPS-derived Endothelial Tubule Formation (TUBIPS) Agonism Assay (AID 2284338)
# [4] = tested on: SERPINA7 (gene 6906); experiment: CCTE_GLTED_hTBG: CCTE's human Thyroxine-binding Globulin (TBG) Inhibition Assay, Great Lakes Toxicology and Ecology Division (GLTED) Lab (AID 2284343);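 note: active chemicals lower fluorescence versus DMSO baseline by displacing probe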
# Method in brief: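 hTBG + test chem, 2 h; ANSA probe displacement; fluorescence readout ex380/em475; DMSO = neg ctrl/baseline; cell-free.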
# [5] = CCTE_Mundy_HCI_iCellGluta_NOG_NeuronCount: CCTE's Neurite Outgrowth Assay in iCellGluta cells for Neuron Count, Mundy Lab (AID 2284340);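 note: cells fixed about 48 h after compound addition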
# Method in brief: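 Neuron count read by automated high-content imaging of Hoechst 33342 and betaIII-tubulin/Alexa Fluor-488 labelling in human iPSC glutamatergic neurons. Activity fitted relative to DMSO.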
# [6] = CCTE_Mundy_HCI_iCellGluta_NOG_NeuriteCount: CCTE's Neurite Outgrowth Assay in iCellGluta cells for Neurite Count, Mundy Lab (AID 2284342);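 note: chemical exposure about 48 hours starting 2 hours after plating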
# [7] = Tanguay_ZF_120hpf_MO24: Oregon State University Tanguay Lab 24 Hour Post-fertilization zebrafish Assay for Mortality (AID 2284389; active = hit-call score of the fitted dose curve at least 0.9, where 1 is the maximum; inactive = score below 0.9)
# Method in brief: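 Dechorionated wild-type zebrafish embryos, 1 per well, statically exposed from 6 hpf at 28C, 0.64% DMSO final. Mortality scored as binary present/absent at 24 hpf by brightfield microscopy, relative to DMSO.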
# [8] = Tanguay_ZF_120hpf_DP24: Oregon State University Tanguay Lab 24 Hour Post-fertilization zebrafish Assay for Delayed Development (AID 2284390; active = hit-call score of the fitted dose curve at least 0.9, where 1 is the maximum; inactive = score below 0.9)
# Method in brief: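 Dechorionated 5D wild-type zebrafish embryos exposed statically from 6 hpf, one per well, 0.64% DMSO final, 28 C, sealed and dark. Developmental progression scored at 24 hpf by brightfield as binary present/absent; dead embryos excluded.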
# [9] = Tanguay_ZF_120hpf_CRAN: Oregon State University Tanguay Lab 120 Hour Post-fertilization zebrafish Assay for Craniofacial Malformation (AID 2284397; active = hit-call score of the fitted dose curve at least 0.9, where 1 is the maximum; inactive = score below 0.9)
# Method in brief: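 Dechorionated Tropical 5D wild-type zebrafish embryos, one per well, were statically exposed from 6 to 120 hpf at 28C in 0.64% DMSO, with 5uM trimethyltin chloride as positive control. Craniofacial malformation was scored present/absent by brightfield microscopy, relative to DMSO.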
# [10] = Tanguay_ZF_120hpf_AXIS: Oregon State University Tanguay Lab 120 Hour Post-fertilization zebrafish Assay for Axial Malformation (AID 2284398; active = hit-call score of the fitted dose curve at least 0.9, where 1 is the maximum; inactive = score below 0.9)
# Method in brief: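 Dechorionated 5D wild-type zebrafish embryos exposed statically, one per well, from 6 to 120 hpf at 28C, 0.64% DMSO. Axial malformation scored as present/absent by brightfield microscopy at 120 hpf; dead embryos not scored.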
# [11] = Tanguay_ZF_120hpf_MORT: Oregon State University Tanguay Lab 120 Hour Post-fertilization zebrafish Assay for Mortality (AID 2284399; active = hit-call score of the fitted dose curve at least 0.9, where 1 is the maximum; inactive = score below 0.9)
# Method in brief: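 Dechorionated wild-type Tropical 5D zebrafish embryos, one per well from 6 hpf, static exposure to 120 hpf at 28C in sealed dark plates, 0.64% DMSO final. Mortality scored as binary by brightfield at 24 and 120 hpf.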
# [12] = Tanguay_ZF_120hpf_EDEM: Oregon State University Tanguay Lab 120 Hour Post-fertilization zebrafish Assay for Edema Malformation (AID 2284400; active = hit-call score of the fitted dose curve at least 0.9, where 1 is the maximum; inactive = score below 0.9)
# Method in brief: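 Dechorionated Tropical 5D wild-type embryos, one per well, statically exposed from 6 to 120 hpf at 28C in 0.64% DMSO. Edema scored present/absent by brightfield microscopy at 120 hpf; dead embryos not scored; fit versus DMSO.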
# [13] = Tanguay_ZF_120hpf_BRN: Oregon State University Tanguay Lab 120 Hour Post-fertilization zebrafish Assay for Brain Region Malformation (AID 2284402; active = hit-call score of the fitted dose curve at least 0.9, where 1 is the maximum; inactive = score below 0.9)
# Method in brief: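 Dechorionated wild-type Tropical 5D zebrafish embryos exposed statically from 6 to 120 hpf at 28C, one per well, 0.64% DMSO final. Brain malformation scored at 120 hpf by brightfield as present/absent; dead embryos not scored.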
# [14] = Tanguay_ZF_120hpf_TCHR: Oregon State University Tanguay Lab 120 Hour Post-fertilization zebrafish Assay for Touch Responsive (AID 2284403; active = hit-call score of the fitted dose curve at least 0.9, where 1 is the maximum; inactive = score below 0.9)
# Method in brief: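 Dechorionated Tropical 5D wild-type zebrafish embryos, one per well from 6 hpf, were statically exposed to 120 hpf at 28 °C (0.64% DMSO). Touch response was scored present/absent at 120 hpf and not scored in dead larvae.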
# [15] = Tanguay_ZF_120hpf_ANY: Oregon State University Tanguay Lab 120 Hour Post-fertilization zebrafish Assay for Any Mortality and Malformation (AID 2284404; active = hit-call score of the fitted dose curve at least 0.9, where 1 is the maximum; inactive = score below 0.9)
# Method in brief: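 Dechorionated Tropical 5D wild-type embryos, one per well from 6 hpf, static exposure in sealed, dark plates at 28C until 120 hpf, 0.64% DMSO final. Brightfield scoring of mortality and malformations as binary presence/absence, pooling 13 morphology endpoints.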
# [16] = CCTE_Deisenroth_H295R-HTRF_384WELL_ESTRADIOL: CCTE's H295R-HTRF Assay Evaluation of Estradiol Concentration, Deisenroth Lab (AID 2284361; active = hit-call score of the fitted dose curve at least 0.9, where 1 is the maximum; inactive = score below 0.9); settings: actives raise or lower the signal
# Method in brief: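 H295R cells exposed 48 h to chemicals at 0.001 - 100 uM final (nine points, triplicate); estradiol in conditioned medium measured by HTRF immunoassay, fitted bidirectionally versus DMSO. Viability by CellTiter-Glo on same plates.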
# [17] = CCTE_Deisenroth_H295R-HTRF_384WELL_TESTOSTERONE: CCTE's H295R-HTRF Assay Evaluation of Testosterone Concentration, Deisenroth Lab (AID 2284373; active = hit-call score of the fitted dose curve at least 0.9, where 1 is the maximum; inactive = score below 0.9); settings: actives raise or lower the signal
# Method in brief: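 Testosterone secreted into medium was quantified by direct HTRF immunoassay after a 48 h treatment of H295R adrenocortical cells (nine concentrations, 0.001–100 uM final). Gain or loss fitted relative to DMSO; CellTiter-Glo viability read on same plates.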
# [18] = CCTE_Deisenroth_H295R-HTRF_384WELL_CTOX: Cytotoxicity Assessment in CCTE's H295R-HTRF Assay, Deisenroth Lab (AID 2284380)
# Method in brief: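 H295R adrenocortical carcinoma cells plated 24 h, then exposed 48 h to nine-point series 0.001–100 uM final, triplicate, n=5. ATP measured by CellTiter-Glo 2.0 luminescence on same plates after medium collection; loss versus DMSO.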
# [19] = tested on: SRY-box transcription factor 17 (SOX17) Protein Expression, Deisenroth Lab, SOX17 (gene 64321); experiment: CCTE_Deisenroth_DEVTOX-GLR_legacy_Sox17: (Legacy) CCTE's DevTox GLR-Endo Assay Evaluation of SRY-box transcription factor 17 (SOX17) Protein Expression, Deisenroth Lab (AID 2284341; active = hit-call score of the fitted dose curve at least 0.9, where 1 is the maximum; inactive = score below 0.9); settings: actives raise or lower the signal
# Method in brief: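 Using the RUES2-GLR line, compounds are tested as 10-point series during 48-h defined-media differentiation. Sox17 reporter fluorescence per cell determines positivity; endpoint is percentage positive, analysed bidirectionally versus DMSO baseline.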
# [20] = tested on: SRY-box transcription factor 2 (SOX2) Protein Expression, Deisenroth Lab, SOX2 (gene 6657); experiment: CCTE_Deisenroth_DEVTOX-GLR_legacy_Sox2: (Legacy) CCTE's DevTox GLR-Endo Assay Evaluation of SRY-box transcription factor 2 (SOX2) Protein Expression, Deisenroth Lab (AID 2284346; active = hit-call score of the fitted dose curve at least 0.9, where 1 is the maximum; inactive = score below 0.9)
# Method in brief: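 RUES2-GLR human pluripotent cells were differentiated for 48 h with two chemical doses 24 h apart, over 1 nM-200 uM. Sox2+ cells were those above 5x BMAD of the endoderm-control median; percent Sox2+ minus the 0.2% DMSO median was used, from n=4 replicates.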
smiles,measurement,setting,value
O=C(O)Cc1cc(I)c(Oc2cc(I)c(O)c(I)c2)c(I)c1,outcome,[1],inactive
same,outcome,[2],inactive
same,outcome,[3],inactive
same,AC50,[4],0.0197 µM (active)
COc1ccc([N+](=O)[O-])cc1N,AC50,[4],50 µM (active)
C=C(C)C(=O)OCCC(F)(F)C(F)(F)C(F)(F)C(F)(F)C(F)(F)C(F)(F)F,outcome,[5],inactive
same,outcome,[6],inactive
same,outcome,[7],inactive
same,outcome,[8],inactive
same,outcome,[9],inactive
same,outcome,[10],inactive
same,outcome,[11],inactive
same,outcome,[12],inactive
same,outcome,[13],inactive
same,outcome,[14],inactive
same,outcome,[15],inactive
O=[N+]([O-])c1ccc(O)cc1,AC50,[4],33.3 µM (active) and 47.2 µM (active)
CCCCCCCCCCCCc1ccccc1S(=O)(=O)O,outcome,[1],inactive
same,AC50,[2],15.6 µM (active)
same,AC50,[3],1.5 µM (active)
same,AC50,[4],4.89 µM (active)
Cc1cc(C)c(O)c(C)c1,outcome,[4],inactive
OCCC(F)(F)C(F)(F)C(F)(F)C(F)(F)C(F)(F)C(F)(F)F,outcome,[5],inactive
same,outcome,[6],inactive
same,outcome,[7],inactive
same,outcome,[8],inactive
same,outcome,[9],inactive
same,outcome,[10],inactive
same,outcome,[11],inactive
same,outcome,[12],inactive
same,outcome,[13],inactive
same,outcome,[14],inactive
same,outcome,[15],inactive
CC#C[C@]1(O)CC[C@H]2[C@@H]3CCC4=CC(=O)CCC4=C3[C@@H](c3ccc(N(C)C)cc3)C[C@@]21C,AC50,[5],27.3 µM (active)
same,outcome,[5],inactive
same,AC50,[6],58.9 µM (active)
same,outcome,[6],inactive
same,outcome,[16],inactive
same,outcome,[17],inactive
same,outcome,[18],inactive
CC[C@H](c1ccc(O)cc1)[C@@H](CC)c1ccc(O)cc1,AC50,[4],8.97 µM (active)
ClC1=C(Cl)C(Cl)(Cl)C(Cl)=C1Cl,AC50,[4],23.9 µM (active)
CC[C@H](C)[C@@H](C(=O)O)n1sc2ccccc2c1=O,AC50,[4],18.2 µM (active)
CC(O)CO (stereo unspecified),outcome,[19],inactive
same,outcome,[20],inactive
CC(C)(C)CC(C)(C)c1ccc(O)c(-n2nc3ccccc3n2)c1,AC50,[4],16.3 µM (active)
